Source: PubChem (Emory University Molecular Libraries Screening Center)
14-3-3g Raf: modulators of human 14-3-3 gamma - Raf peptide interaction | P61981 | FP, 14-3-3gamma / TMR-pS259-Raf peptide binding | inhibition, % at 40 µM | 160,000 tested, 0.19% active | AID 422; in the data active = inhibition above about 30%;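 also: 0% = protein plus tracer without compound and 100% = blank with tracer alone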
Target sequence (P61981 whole entry, looked up): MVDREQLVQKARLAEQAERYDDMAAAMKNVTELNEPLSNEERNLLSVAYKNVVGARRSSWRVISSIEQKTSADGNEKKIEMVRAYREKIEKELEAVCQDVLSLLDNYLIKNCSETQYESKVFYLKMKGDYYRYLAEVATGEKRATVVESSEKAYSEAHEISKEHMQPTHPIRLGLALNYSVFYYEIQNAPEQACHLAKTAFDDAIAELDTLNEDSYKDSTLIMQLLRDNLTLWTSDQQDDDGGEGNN
Starred values were filed as active, the others as inactive; + = active, no number; ! = not confirmed by another sample. The full list was thinned out, with hits kept by preference.

SMILES	14-3-3g Raf
CCOC(=O)c1cccc(Nc2cc(N3CCN(C(=O)c4ccco4)CC3)c3noc4c3c2C(=O)c2ccccc2-4)c1	-249
CN1C(=O)C(O)(C2C(=O)Nc3ccc(Br)cc32)c2cc(Br)ccc21 (stereo not given)	1
COc1ccc(Nc2cc(C)nc3c(C)cccc23)cc1	-6
Nc1cc2c3c(cccc3n1)C(=O)c1ccccc1-2	73*
CCCCSc1nnc2c(n1)OC(c1cccnc1)Nc1ccc(Br)cc1-2 (stereo not given)	-34
Cc1ccc(S(=O)(=O)N2CCCCC2)c(S(=O)(=O)N2CCCCC2)c1	8
Cc1nc(N=Nc2ccc(C(=O)O)cc2)c(COP(=O)(O)O)c(C=O)c1O	69*
Cc1ccc(NC(=O)CCN2C(=O)c3ccccc3C2=O)c(Br)c1	-4
COC(=O)c1cnc(Nc2ccc(Cl)cc2OC)c2ccccc12	5
O=C(CCNC(=O)c1ccc(Br)o1)NCc1ccccn1	+!
Cc1nc2c(sc3nc4c(cc32)COC(C)(C)C4)c(=O)n1C	4
CC1(C)CC(=O)C2=C(C1)c1c(ccc3ccccc13)NC2c1ccc(-c2cccc([N+](=O)[O-])c2)o1 (stereo not given)	-2
CCOC(=O)c1ccc(N2CCN(c3cc(Cl)ccc3C)CC2)c(NC(=O)Nc2ccccc2)c1	-5
CCCNC(=O)C1c2ccccc2Oc2ccccc21	5
COC(=O)C1=C(C)N(C)C(C)=C(C(=O)OC)C1c1ccsc1	3
CCN1CNC(=S)N(c2ccc(F)cc2)C1	-7
COc1ccc2nc(C)cc(Nc3ccc(F)cc3)c2c1	-66
O=C(CCc1nc(-c2cccs2)no1)NCCN1CCN(c2ccccc2F)CC1	-6
CCOc1ccc2[nH]c(=O)c(CN(Cc3ccccc3)C(=O)N3CCCC3)cc2c1	-8
Cc1ccc(-c2nc3cc(N=Cc4cccc([N+](=O)[O-])c4O)ccc3o2)cc1C	-60
O=C(NCc1cccnc1)c1cc2nc(-c3ccco3)cc(C(F)(F)Cl)n2n1	2
O=c1[nH]cc(NCCO)c(=O)[nH]1	31*
Cc1c(NC(=O)c2ccccc2)cc(S(=O)(=O)c2ccc(Cl)cc2)c(O)c1C	-12
O=C(O)CSc1nc2c(cnn2-c2ccc(F)cc2)c(=O)[nH]1	7
c1ccc(-c2nnc(-c3ccccc3)o2)cc1	-13
SMILES	14-3-3g Raf
COC(=O)c1sc(NC(=O)C(F)(F)F)c(C(=O)OC)c1C	-8
CSc1nnc2c(n1)OC(c1ccccc1F)Nc1ccc(Br)cc1-2 (stereo not given)	-117
CC(C)(C)c1ccc(OCc2nnc3n2N=C(c2ccc(F)cc2)CS3)cc1	-7
CC1=NN(C(=O)c2ccc(Cl)cc2)C(O)(c2cccc([N+](=O)[O-])c2)C1 (stereo not given)	-4
COc1cccc2c3c(c(C)nc12)CC(C)S3 (stereo not given)	-6
CC(=O)Oc1ccccc1C(=O)NCCc1ccc(S(N)(=O)=O)cc1	-3
Cn1sc2cc([N+](=O)[O-])cc(Oc3ccccc3)c2c1=O	-5
C=CCSc1nnc2c(n1)OC=Nc1ccc(Br)cc1-2	-7
CSc1nnc2c(n1)OC(c1ccccc1O)Nc1ccccc1-2 (stereo not given)	1
O=C1c2ccccc2C(=O)c2c1ccc1c(=O)o[nH]c21	73*
COc1ccc(OC)c(C2N=C(c3ccc4c(c3)OCO4)CC(c3ccccc3O)N2)c1 (stereo not given)	-1
Cc1ccc(-c2ccccc2)n1-c1ccc(O)c(C(=O)O)c1	-39
CCNc1cccc2c1C(=O)N(C)C2=O	-15
CCCC(=O)N1CCN(c2cc(N3CCCC3)c(F)cc2[N+](=O)[O-])CC1	-10
CCOC(=O)Cn1c(=N)n(CCOc2ccc(C(C)(C)C)cc2)c2ccccc21	-4
COCc1nnc(SCc2cccc(Br)c2)n1-c1cccc2ccccc12	-5
CC1CCCC(NC(=O)C2(C)CCC(=O)N2CCN2CCOCC2)C1C (stereo not given)	3
CC(=O)N1CCC2(CC1)CC(=O)c1cc(OCC(=O)NCc3ccccn3)ccc1O2	103*
COCCNc1ncnc2ccc(Br)cc12	8
N#Cc1c(N=Cc2ccc([N+](=O)[O-])s2)sc2c1CCCC2	63*
COc1ccc(OC)c(NC(=O)C2=C(C)NC(=O)NC2c2cccc(Cl)c2)c1 (stereo not given)	-5
COc1ccccc1NC(=O)c1coc(=O)c2ccccc12	-7
NS(=O)(=O)c1ccc(NC(=O)Nc2cccc(Cl)c2)cc1	-1
CN(C)c1ccc(C=Cc2nc3c(ccc4ccccc43)s2)cc1	-14
N#Cc1c(N=Cc2ccc([N+](=O)[O-])cc2)sc2c1CCC2	135*
SMILES	14-3-3g Raf
Oc1c(C(Nc2ccccn2)c2cccc(Oc3ccccc3)c2)ccc2cccnc12 (stereo not given)	2
CCOC(=O)Cn1cc(C(=O)C2CC2)c2ccccc21	-7
CCC1CCCCN1CCNS(=O)(=O)c1ccc2c(c1)CCN2C(=O)C1CCC1 (stereo not given)	52*
Cc1cc(C)cc(-n2ccnc2SCC(=O)NC2CCCC2)c1	31*
COc1ccc(-c2cc(C(=O)OC(C)C)c3cc(Cl)ccc3n2)cc1	-17
O=C(O)c1ccc2c(c1)C1C=CCC1C(c1ccncc1)N2 (stereo not given)	-2
Cc1ccc(C)c(Cn2c(CCNC(=O)c3ccc(F)cc3)nc3ccccc32)c1	4
CSc1nnc2c3ccccc3n(CCc3ccccc3)c2n1	3
O=C1c2ccccc2-c2onc3ccc(NCc4ccco4)c1c23	82*
CCOC(=O)c1cnc2c(C)cc(C)cc2c1Nc1cccc2ccccc12	-7
CCSc1nnc2c(n1)OC(c1ccccc1Cl)Nc1ccccc1-2 (stereo not given)	98*
COc1ccc(-c2nc3ccccc3c(C(=O)Nc3ccc(Br)cc3)c2C)cc1	-41
CCC(=O)Nc1ccc(S(=O)(=O)Nc2cc(C)on2)cc1	-6
CC(=O)NS(=O)(=O)c1ccc(N/C=c2\c(C)c(C#N)c3nc4ccccc4n3c2=O)cc1	-84
COc1ccc(CNC(=O)CCc2nc3ccccc3n(Cc3ccccc3Cl)c2=O)cc1	-43
CN1C(=O)c2cccc(NCCCCN3C(=O)c4ccccc4C3=O)c2C1=O	0
CCOc1ccccc1-n1cnc2cc(C(=O)O)ccc21	57*
O=C1c2ccccc2-c2c(NC3CCCCC3)c(=O)[nH]c3cccc1c23	+
COc1ccc(-c2csc(-c3c[nH]c4ccccc34)n2)cc1	-24
